The whole screen tested about 5,500 compounds, of which about 2,000 (36%) were called active. Another 18% or so got no clear call; they are omitted. No stated cut-off is given here; in the data, active means normalized growth mostly below about 0.91 (no sharp cut-off); inconclusive means no clear call, values can overlap the other calls; inactive means mostly above about 0.92. Some of the results follow.
Assay: chemical genetic growth profiling, strain panel (AID 1159580);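 further: tested at 20 µM; growth read once vehicle control cultures reached saturation at 30 °C; 1 = growth at the plate median or of vehicle wells; lower values mean less growth of the strain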
Settings: growth OD

Measured: normalized growth

C#CCCCCCCCCCCCC(O)CC(O)CO (configuration not stated)
active: S. cerevisiae deletion strains, locus YLR113W, strain HOG1, active compounds read low 0.832 | S. cerevisiae deletion strains, locus YNL183C, strain NPR1, active compounds read low 0.774 | S. cerevisiae deletion strains, locus YOR231W, strain MKK1, active compounds read low 0.851
inactive: S. cerevisiae deletion strains, locus YJR075W, strain HOC1, active compounds read low 0.987 | S. cerevisiae deletion strains, locus YKL009W, strain mrt4, active compounds read low 1 | S. cerevisiae deletion strains, locus YKL068W, active compounds read low 1.01 | S. cerevisiae deletion strains, locus YKL085W, strain MDH1 (second series), active compounds read low 1.01 | S. cerevisiae deletion strains, locus YKL085W, strain MDH1, active compounds read low 1.01 | S. cerevisiae deletion strains, locus YKL160W, strain elf1, active compounds read low 0.97 | S. cerevisiae deletion strains, locus YKL190W, strain CNB1, active compounds read low 0.999 | S. cerevisiae deletion strains, locus YKR001C, strain vps1, active compounds read low 1 | S. cerevisiae deletion strains, locus YKR026C, strain gcn3, active compounds read low 0.982 | S. cerevisiae deletion strains, locus YKR091W, strain srl3, active compounds read low 0.979 | S. cerevisiae deletion strains, locus YLL001W, strain dnm1, active compounds read low 0.961 | S. cerevisiae deletion strains, locus YLL026W, active compounds read low 0.993 | S. cerevisiae deletion strains, locus YLL041C, strain sdh2, active compounds read low 0.986 | S. cerevisiae deletion strains, locus YLR027C, strain aat2, active compounds read low 0.986 | S. cerevisiae deletion strains, locus YLR039C, strain RIC1, active compounds read low 1.08 | S. cerevisiae deletion strains, locus YLR058C, strain SHM2, active compounds read low 1 | S. cerevisiae deletion strains, locus YLR102C, strain apc9, active compounds read low 1.01 | S. cerevisiae deletion strains, locus YLR221C, strain rsa3, active compounds read low 0.974 | S. cerevisiae deletion strains, locus YLR258W, strain gsy2, active compounds read low 0.99 | S. cerevisiae deletion strains, locus YLR262C, strain YPT6 (second series), active compounds read low 0.966 | S. cerevisiae deletion strains, locus YLR262C, strain YPT6, active compounds read low 1.07 | S. cerevisiae deletion strains, locus YLR268W, strain sec22, active compounds read low 1 | S. cerevisiae deletion strains, locus YLR320W, strain mms22, active compounds read low 0.946 | S. cerevisiae deletion strains, locus YLR330W, strain CHS5, active compounds read low 0.99 | S. cerevisiae deletion strains, locus YLR342W, strain FKS1 (second series), active compounds read low 0.975 | S. cerevisiae deletion strains, locus YLR342W, strain FKS1, active compounds read low 0.985 | S. cerevisiae deletion strains, locus YLR357W, strain rsc2, active compounds read low 0.954 | S. cerevisiae deletion strains, locus YLR370C, strain arc18, active compounds read low 0.985 | S. cerevisiae deletion strains, locus YLR371W, strain rom2, active compounds read low 1.01 | S. cerevisiae deletion strains, locus YLR384C, strain iki3, active compounds read low 0.98 | S. cerevisiae deletion strains, locus YLR418C, strain cdc73, active compounds read low 1.02 | S. cerevisiae deletion strains, locus YML016C, strain PPZ1, active compounds read low 1 | S. cerevisiae deletion strains, locus YML032C, strain rad52, active compounds read low 1.02 | S. cerevisiae deletion strains, locus YML120C, strain ndi1, active compounds read low 0.986 | S. cerevisiae deletion strains, locus YML124C, strain tub3, active compounds read low 1.01 | S. cerevisiae deletion strains, locus YMR058W, strain fet3, active compounds read low 0.991 | S. cerevisiae deletion strains, locus YMR078C, strain ctf18, active compounds read low 1 | S. cerevisiae deletion strains, locus YMR125W, strain sto1, active compounds read low 0.967 | S. cerevisiae deletion strains, locus YMR129W, active compounds read low 0.988 | S. cerevisiae deletion strains, locus YMR205C, strain PFK2, active compounds read low 0.962 | S. cerevisiae deletion strains, locus YMR223W, strain ubp8, active compounds read low 1.01 | S. cerevisiae deletion strains, locus YMR231W, strain pep5, active compounds read low 0.974 | S. cerevisiae deletion strains, locus YMR263W, strain SAP30, active compounds read low 1 | S. cerevisiae deletion strains, locus YMR307W, strain GAS1, active compounds read low 1.19 | S. cerevisiae deletion strains, locus YNL067W, strain RPL9B, active compounds read low 0.987 | S. cerevisiae deletion strains, locus YNL071W, strain lat1, active compounds read low 0.988 | S. cerevisiae deletion strains, locus YNL128W, strain TEP1, active compounds read low 1.01 | S. cerevisiae deletion strains, locus YNL153C, strain GIM3, active compounds read low 1 | S. cerevisiae deletion strains, locus YNL209W, strain ssb2, active compounds read low 0.996 | S. cerevisiae deletion strains, locus YNL233W, strain BNI4, active compounds read low 0.991 | S. cerevisiae deletion strains, locus YNL248C, strain rpa49, active compounds read low 0.97 | S. cerevisiae deletion strains, locus YNL250W, strain rad50, active compounds read low 1.03 | S. cerevisiae deletion strains, locus YNL271C, strain bni1, active compounds read low 1.02 | S. cerevisiae deletion strains, locus YNL298W, strain CLA4, active compounds read low 1.01 | S. cerevisiae deletion strains, locus YNL307C, strain MCK1, active compounds read low 0.98 | S. cerevisiae deletion strains, locus YNL322C, strain KRE1 (second series), active compounds read low 0.978 | S. cerevisiae deletion strains, locus YNL322C, strain KRE1, active compounds read low 1 | S. cerevisiae deletion strains, locus YNR049C, strain mso1, active compounds read low 0.992 | S. cerevisiae deletion strains, locus YNR052C, strain pop2, active compounds read low 1.01 | S. cerevisiae deletion strains, locus YOL006C, strain TOP1, active compounds read low 0.96 | S. cerevisiae deletion strains, locus YOL012C, strain htz1 0.976 | S. cerevisiae deletion strains, locus YOL147C, strain pex11, active compounds read low 1 | S. cerevisiae deletion strains, locus YOR001W, strain rrp6, active compounds read low 0.998 | S. cerevisiae deletion strains, locus YOR061W, strain CKA2, active compounds read low 0.921 | S. cerevisiae deletion strains, locus YOR069W, strain VPS5, active compounds read low 1 | S. cerevisiae deletion strains, locus YOR070C, strain gyp1, active compounds read low 0.977 | S. cerevisiae deletion strains, locus YOR080W, strain dia2, active compounds read low 0.994 | S. cerevisiae deletion strains, locus YOR083W, strain WHI5, active compounds read low 0.95 | S. cerevisiae deletion strains, locus YOR106W, strain vam3, active compounds read low 0.977 | S. cerevisiae deletion strains, locus YOR136W, strain idh2, active compounds read low 0.998 | S. cerevisiae deletion strains, locus YOR144C, strain elg1, active compounds read low 1.01 | S. cerevisiae deletion strains, locus YOR184W, strain ser1, active compounds read low 1.01 | S. cerevisiae deletion strains, locus YOR265W, strain rbl2, active compounds read low 0.99 | S. cerevisiae deletion strains, locus YOR270C, strain vph1, active compounds read low 0.944 | S. cerevisiae deletion strains, locus YOR290C, strain snf2, active compounds read low 0.948 | S. cerevisiae deletion strains, locus YOR316C, strain cot1, active compounds read low 1.01 | S. cerevisiae deletion strains, locus YPL051W, strain arl3, active compounds read low 0.989 | S. cerevisiae deletion strains, locus YPL055C, strain LGE1, active compounds read low 0.994 | S. cerevisiae deletion strains, locus YPL078C, strain atp4, active compounds read low 0.981 | S. cerevisiae deletion strains, locus YPL106C, strain sse1, active compounds read low 0.981 | S. cerevisiae deletion strains, locus YPL240C, strain hsp82, active compounds read low 0.998 | S. cerevisiae deletion strains, locus YPL241C, strain CIN2, active compounds read low 1 | S. cerevisiae deletion strains, locus YPL256C, strain CLN2, active compounds read low 0.881 | S. cerevisiae deletion strains, locus YPR119W, strain clb2, active compounds read low 1.01 | S. cerevisiae deletion strains, locus YPR141C, strain kar3, active compounds read low 1.04 | S. cerevisiae deletion strains, locus YPR163C, strain tif3, active compounds read low 0.997 | S. cerevisiae deletion strains, locus YPR167C, strain met16, active compounds read low 1.01 | S. cerevisiae deletion strains, strain wtn01, active compounds read low 1.01 | S. cerevisiae strains, strain wild type, active compounds read low 0.992
